Laboratory results: PubChem BioAssay (NCI)
This is part of a sample that, as a whole, favours compounds with a hit. Of some 83,000 tested, about 20% had one in any assay.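 Step 1: grow cells in 96-well plates. Step 2: add test compound at a single concentration. Step 3: incubate 48 h. Step 4: record percent growth.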 The source made the active and inactive calls. Rule for the calls: active = growth percent below 10; inactive = the rest.

Key:
Experiment in all cases: NCI-60 one-dose screen, 48 h (100 = growth as untreated, 0 = no growth, -100 = all killed)
Details in all cases: 10 µM unless noted
HCT-15 colon = system: HCT-15 colon
HT29 colon = system: HT29 colon
SNB-75 CNS = system: SNB-75 CNS
SNB-19 CNS = system: SNB-19 CNS
U251 CNS = system: U251 CNS
PC-3 prostate = system: PC-3 prostate
SK-MEL-5 melanoma = system: SK-MEL-5 melanoma
UACC-62 melanoma = system: UACC-62 melanoma
LOX IMVI melanoma = system: LOX IMVI melanoma
SK-MEL-28 melanoma = system: SK-MEL-28 melanoma

Measured: growth

O=C(N/N=C/c1ccc(-c2cccc([N+](=O)[O-])c2)s1)c1[nH]c2ccc(Br)cc2c1-c1ccccc1
inactive: HCT-15 colon 84.9% | HT29 colon 109% | SNB-75 CNS 86.8% | SNB-19 CNS 56.1% | U251 CNS 73.4% | PC-3 prostate 85.7% | SK-MEL-5 melanoma 93.8% | UACC-62 melanoma 70.5% | LOX IMVI melanoma 85.8% | SK-MEL-28 melanoma 87.6%

O=C(CSc1nc2sc3c(c2c(=O)n1-c1ccc(Cl)cc1)CCCC3)NNC(=O)c1ccc(Br)cc1
inactive: HCT-15 colon 73.9% | HT29 colon 100% | SNB-75 CNS 82.7% | SNB-19 CNS 24.8% | U251 CNS 26.6% | PC-3 prostate 71.8% | SK-MEL-5 melanoma 74.2% | UACC-62 melanoma 36.6% | LOX IMVI melanoma 52.1% | SK-MEL-28 melanoma 78.8%

CC(C)C[C@H](NC(=O)CNC(=O)C[C@H]1O[C@@H]2OC3(C)CC[C@H]4[C@H](C)CC[C@@H]([C@H]1C)[C@@]24O3)B(O)O
inactive: HCT-15 colon 33.1% | SNB-19 CNS 28.2% | U251 CNS 17.4%
active: HT29 colon -43.6% | SNB-75 CNS -34.8% | PC-3 prostate 9.34% | SK-MEL-5 melanoma -87.6% | UACC-62 melanoma -81.2% | LOX IMVI melanoma -83.6% | SK-MEL-28 melanoma -34.4%

CCCCCCCOc1ccc(S(=O)(=O)Nc2ccc(C)c(F)c2C(=O)O)cc1
inactive: HCT-15 colon 79.4% | HT29 colon 121% | SNB-75 CNS 104% | SNB-19 CNS 89.4% | U251 CNS 91.4% | PC-3 prostate 91% | SK-MEL-5 melanoma 96.7% | UACC-62 melanoma 90.6% | LOX IMVI melanoma 98.9% | SK-MEL-28 melanoma 117%

O=C(CSc1nnc(-c2ccc(-c3nc4ccccc4[nH]3)cc2)o1)Nc1ccc(Cl)cc1
active: SNB-19 CNS -37.3% | U251 CNS -75.4% | PC-3 prostate 7.32% | LOX IMVI melanoma -92.4% | SK-MEL-28 melanoma -85%
inactive: HCT-15 colon 19.3% | HT29 colon 26.6% | SNB-75 CNS 62.4% | SK-MEL-5 melanoma 34.1% | UACC-62 melanoma 23.9%

CN(C)c1nc(NCCNS(=O)(=O)c2ccc(C(=O)/C=C/c3ccc(C(F)(F)F)cc3)cc2)nc(N2CCOCC2)n1
active: HCT-15 colon -78.2% | HT29 colon -73% | U251 CNS -85.5% | PC-3 prostate -60.1% | SK-MEL-5 melanoma -42.8% | LOX IMVI melanoma -99.2% | SK-MEL-28 melanoma -9.43%
inactive: SNB-75 CNS 59.5% | SNB-19 CNS 57.8% | UACC-62 melanoma 48.2%

CCC1(OC(=O)c2ccccc2SSCCOC(=O)CCCCC2SCC3NC(=O)NC32)C(=O)OCc2c1cc1n(c2=O)Cc2cc3ccccc3nc2-1 (stereo not given)
inactive: HCT-15 colon 64.7% | HT29 colon 67.8% | SNB-75 CNS 81.3% | SNB-19 CNS 36.7% | U251 CNS 36.2% | PC-3 prostate 37.4% | SK-MEL-5 melanoma 21.1% | UACC-62 melanoma 17.7% | LOX IMVI melanoma 33.9% | SK-MEL-28 melanoma 96%

COc1cc(C2CC(c3ccc(C(F)(F)F)cc3)=Nc3c(N)nc(N)nc3N2)ccc1Oc1nc(Nc2ccc(F)cc2)nc(N(C)C)n1 (stereo not given)
active: HT29 colon 3.28% | LOX IMVI melanoma -17.6%
inactive: HCT-15 colon 18.5% | SNB-75 CNS 46.6% | SNB-19 CNS 49.3% | U251 CNS 41.4% | PC-3 prostate 30.7% | SK-MEL-5 melanoma 23.9% | UACC-62 melanoma 86.3% | SK-MEL-28 melanoma 71.5%

C[C@@H]1CN(c2ccc3ncc(C#Cc4cncc(C(=O)Nc5ccc(CN6CCN(C)CC6)c(C(F)(F)F)c5)c4)n3n2)C[C@@H](C)O1
active: HCT-15 colon -91% | HT29 colon -60.5% | SNB-75 CNS -95.9% | SNB-19 CNS -99.8% | U251 CNS -68.8% | PC-3 prostate -54.9% | SK-MEL-5 melanoma -99.6% | UACC-62 melanoma -65.6% | LOX IMVI melanoma -96.8% | SK-MEL-28 melanoma -58.4%

CN1CCc2c(sc3ncnc(N/N=C/c4cccc(Cl)c4Cl)c23)C1
active: HCT-15 colon -14.5% | HT29 colon -12.7% | SNB-19 CNS 4.21% | U251 CNS -96.3% | LOX IMVI melanoma -82.5%
inactive: SNB-75 CNS 76.3% | PC-3 prostate 96% | SK-MEL-5 melanoma 80.7% | UACC-62 melanoma 92.5% | SK-MEL-28 melanoma 103%

COc1ccc(N=Nc2c(N)nn3c(N)c(C#N)c(-c4ccc(F)cc4)nc23)cc1
inactive: HCT-15 colon 86.1% | HT29 colon 84.6% | SNB-75 CNS 82.4% | SNB-19 CNS 59.5% | U251 CNS 48.7% | PC-3 prostate 67% | SK-MEL-5 melanoma 34.7% | UACC-62 melanoma 61.5% | LOX IMVI melanoma 75.1% | SK-MEL-28 melanoma 90.5%

ClC(Cn1ncc2c(Nc3cccc(Br)c3)nc(SCCN3CCOCC3)nc21)c1ccc(Br)cc1 (stereo not given)
active: HCT-15 colon -76.9% | HT29 colon -43% | U251 CNS -4.38% | SK-MEL-5 melanoma -89.9% | UACC-62 melanoma -44.3% | LOX IMVI melanoma -89.4% | SK-MEL-28 melanoma -46.4%
inactive: SNB-75 CNS 59.8% | SNB-19 CNS 22.5% | PC-3 prostate 21.3%

COc1cc(CNC(=O)C[C@H](C)CCC=C(C)C)ccc1OCc1cn(-c2ccc(Cl)cc2Cl)nn1
inactive: HCT-15 colon 79.6% | HT29 colon 82.3% | SNB-19 CNS 50% | U251 CNS 54.4% | PC-3 prostate 85% | SK-MEL-5 melanoma 60.4% | UACC-62 melanoma 65.6% | LOX IMVI melanoma 80.7% | SK-MEL-28 melanoma 96.3%
active: SNB-75 CNS 7.99%

Nc1nnc(-c2cncc(Br)c2)c(-c2c[nH]c3ccc(Br)cc23)n1
inactive: HCT-15 colon 37.1% | HT29 colon 35.6% | SNB-75 CNS 50.5% | SNB-19 CNS 59.5% | U251 CNS 63% | PC-3 prostate 56% | SK-MEL-5 melanoma 31.1% | UACC-62 melanoma 55.2% | LOX IMVI melanoma 43.1% | SK-MEL-28 melanoma 67.5%

COc1ccc(SC2c3cc(OC)ccc3Oc3nc(N)c(C#N)c(N)c32)cc1 (stereo not given)
active: LOX IMVI melanoma 5.16%
inactive: HCT-15 colon 80.5% | HT29 colon 97.4% | SNB-75 CNS 49.6% | SNB-19 CNS 71.7% | U251 CNS 65.3% | PC-3 prostate 42.4% | SK-MEL-5 melanoma 60.4% | UACC-62 melanoma 65.5% | SK-MEL-28 melanoma 111%

OC1CCC(Cn2c(C(F)(F)F)cc3c(Cl)ncnc32)CC1 (stereo not given)
inactive: HT29 colon 49.9% | U251 CNS 11.6% | PC-3 prostate 23.5% | SK-MEL-28 melanoma 20.2%
active: HCT-15 colon -14.2% | SNB-75 CNS -71.6% | SNB-19 CNS -88.6% | SK-MEL-5 melanoma -83.6% | UACC-62 melanoma -53.5% | LOX IMVI melanoma -98.4%

CS(=O)(=O)Nc1cccc(-n2cnc3cc(-c4ccc(O)cc4)ccc32)c1
inactive: HCT-15 colon 30.9% | HT29 colon 16% | SNB-75 CNS 53.8% | SNB-19 CNS 25.4% | U251 CNS 26.2% | PC-3 prostate 45.8% | SK-MEL-5 melanoma 19.7% | UACC-62 melanoma 26.3% | LOX IMVI melanoma 41.9% | SK-MEL-28 melanoma 63.2%

COc1cc(/C=C/C(=O)c2cnn(-c3cc(=O)[nH]c4ccc(Cl)cc34)c2C)cc(OC)c1OC
active: HCT-15 colon -40.2% | HT29 colon -71.9% | SNB-75 CNS -11.4% | SNB-19 CNS -68.9% | U251 CNS -65.7% | PC-3 prostate -26.9% | SK-MEL-5 melanoma -88.9% | UACC-62 melanoma -49.1% | LOX IMVI melanoma -60.8% | SK-MEL-28 melanoma -69.2%

O=C(Nc1ccc(Cl)c(C(F)(F)F)c1)N1CCN(c2cc(-c3cn(-c4ccccc4)nc3-c3cccc(O)c3)ccn2)CC1
active: HCT-15 colon -7.34% | HT29 colon -35.3% | SNB-75 CNS 5.08% | PC-3 prostate 6.31% | SK-MEL-5 melanoma -97.2% | UACC-62 melanoma -88.6% | LOX IMVI melanoma -76.9% | SK-MEL-28 melanoma -24.8%
inactive: SNB-19 CNS 17% | U251 CNS 11.8%

O=c1[nH]c2ccccc2cc1CSc1ccccc1Nc1nccc(-c2ccc3c(c2)OCO3)n1
inactive: HCT-15 colon 95.1% | HT29 colon 94.4% | SNB-19 CNS 63.1% | U251 CNS 51.3% | PC-3 prostate 79.2% | SK-MEL-5 melanoma 87.2% | UACC-62 melanoma 68.5% | LOX IMVI melanoma 76.5% | SK-MEL-28 melanoma 83%
active: SNB-75 CNS 9.83%

Cc1ccc2c(c1)/C(=C/C(=O)c1cc3ccccc3oc1=O)C(=O)N2
inactive: HT29 colon 59.9% | SNB-75 CNS 88.7% | SNB-19 CNS 87.8% | U251 CNS 73.9% | PC-3 prostate 73.5% | SK-MEL-5 melanoma 94.2% | UACC-62 melanoma 49.7% | LOX IMVI melanoma 27.4% | SK-MEL-28 melanoma 55.7%
active: HCT-15 colon -20.4%

S=C(Nc1ccccc1)Nc1ccc(OCc2nc3ccc(Cl)cc3[nH]2)cc1
inactive: HCT-15 colon 67.9% | HT29 colon 105% | SNB-75 CNS 89.4% | SNB-19 CNS 89.1% | U251 CNS 82.6% | PC-3 prostate 77.8% | SK-MEL-5 melanoma 82.8% | UACC-62 melanoma 77.3% | LOX IMVI melanoma 36.3% | SK-MEL-28 melanoma 87.9%

O=C1Nc2ccc(F)cc2/C1=C/C(=O)c1cc2ccccc2oc1=O
inactive: HCT-15 colon 62.7% | HT29 colon 115% | SNB-75 CNS 91.1% | SNB-19 CNS 100% | U251 CNS 104% | PC-3 prostate 93.7% | SK-MEL-5 melanoma 102% | UACC-62 melanoma 82.2% | LOX IMVI melanoma 80.4% | SK-MEL-28 melanoma 117%

O=C(N=Nc1c(O)[nH]c2ccc(Cl)cc12)c1ccc2nc(-c3ccc(Cl)cc3)[nH]c2c1
inactive: HCT-15 colon 78.6% | HT29 colon 16.9% | PC-3 prostate 28.1% | SK-MEL-5 melanoma 66.8%
active: SNB-75 CNS -21.3% | SNB-19 CNS -52.2% | U251 CNS -88.3% | UACC-62 melanoma -59% | LOX IMVI melanoma -100% | SK-MEL-28 melanoma -79.3%

Oc1ccc(Cl)c(Nc2nc(SCCN3CCOCC3)nc3c2cnn3CC(Cl)c2ccc(Br)cc2)c1 (stereo not given)
active: HCT-15 colon 8.41% | HT29 colon 6.18% | LOX IMVI melanoma -59.3%
inactive: SNB-75 CNS 11.5% | SNB-19 CNS 37.8% | U251 CNS 23.9% | PC-3 prostate 14.5% | SK-MEL-5 melanoma 16.6% | UACC-62 melanoma 39.9% | SK-MEL-28 melanoma 32%

C[C@@H](Nc1c(C#N)cnc2ccc(-c3cnc4[nH]ncc4c3)cc12)c1ccccc1
inactive: HT29 colon 79.5% | SNB-19 CNS 30.7% | U251 CNS 23.4% | PC-3 prostate 13.4% | LOX IMVI melanoma 16% | SK-MEL-28 melanoma 15.4%
active: HCT-15 colon 8.64% | SNB-75 CNS -26.9% | SK-MEL-5 melanoma -67.5% | UACC-62 melanoma -16%
